# Bioassay records: PubChem BioAssay, National Center for Advancing Translational Sciences (NCATS)
# PLK1 PBD inh: qHTS for Inhibitors of PLK1-PDB (polo-like kinase 1 - polo-box domain): Primary Screen; Serine/threonine-protein kinase PLK1 (Homo sapiens), P53350; Plk1 PBD binding of FITC phosphopeptide, fluorescence polarization; Potency, µM, actives largely listed as inhibitors; hit rate 2.8% among 360,000; AID 720504, 2013; note: series mostly up to about 57 µM; nearly all actives have a fitted effect of over 65% in size
# G9a block: qHTS Assay for Inhibitors of Histone Lysine Methyltransferase G9a; AID 504332, 2011; Potency, µM (doses to about 102 µM), hits mostly inhibitors; Histone-lysine N-methyltransferase EHMT2 (Homo sapiens), Q96KQ7; G9a H3K9 monomethylation, AlphaScreen, 2 h; hit rate 8.8% among 350,000; note: nearly all actives have a fitted effect of over 75% in size
#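 Signal arises when biotinylated H3K9 peptide, once monomethylated, bridges streptavidin donor and antibody-captured acceptor beads. Enzyme at 20 nM was preincubated 15 min with test compounds; peptide 500 nM and SAM 20 uM then reacted for 2 h.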
# BAZ2B inh: qHTS Assay for Inhibitors of BAZ2B. Bromodomain adjacent to zinc finger domain protein 2B (Homo sapiens), Q9UIF8. hit rate 4.4% among 360,000. AlphaScreen BAZ2B-H3K14Ac peptide displacement. Potency, µM (titrated, usually from 114 µM), actives largely listed as inhibitors; note: nearly all actives have a fitted effect of over 60% in size
#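 Protein-peptide AlphaScreen: BAZ2B 50 nM, b-H3K14Ac 50 nM, 1x PBS pH 7.4 + 0.01% Tween-20. Preincubation 30 min RT; cpd 30 min RT (top 110 uM); beads 20 min RT, light-protected.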
# JMJD2A Tudor: qHTS Assay for Inhibitors of JMJD2A-Tudor Domain | Lysine-specific demethylase 4A (Homo sapiens), O75164 | AID 504339, 2011 | hit rate 4.4% among 390,000 | Potency, µM (highest dose often 114 µM), actives largely listed as inhibitors | AlphaScreen JMJD2A-Tudor / H3K4me3 peptide binding; note: nearly all actives have a fitted effect of over 50% in size
# HP1b chromo inh: HTS for Inhibitors of HP1-beta Chromodomain Interactions with Methylated Histone Tails; Chromobox protein homolog 1 (Homo sapiens), P83916; AlphaScreen HP1-beta / biotin-H3K9me3 peptide binding; Potency, µM (series often up to 114 µM), most hits filed as inhibitors; hit rate 0.56% among 390,000; AID 540317, 2011; note: nearly all actives have a fitted effect of over 70% in size
# Target sequence (P83916 whole entry, looked up): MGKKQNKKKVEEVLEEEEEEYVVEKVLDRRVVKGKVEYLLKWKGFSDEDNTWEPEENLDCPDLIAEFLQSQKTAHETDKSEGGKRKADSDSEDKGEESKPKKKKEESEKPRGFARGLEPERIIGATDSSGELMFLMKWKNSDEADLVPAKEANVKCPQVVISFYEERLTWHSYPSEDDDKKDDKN
#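 Compound inhibition of the preformed complex between 50 nM HP1-beta and 50 nM biotinylated H3K9me3 peptide was read by AlphaScreen. Buffer was PBS pH 7.4 with 0.01% Tween-20. Incubations ran 30 min at room temperature, with 10 ug/mL donor/acceptor beads.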
# PI5P4Ka inh: qHTS for Inhibitors of phosphatidylinositol 5-phosphate 4-kinase (PI5P4K); Phosphatidylinositol 5-phosphate 4-kinase type-2 alpha (Homo sapiens), P48426; PI5P4Kalpha enzyme, ADP-Glo luminescence, 60 min; active compounds read low; max response, %; hit rate 1.2% among 330,000; AID 652105, 2013; active = max response of -50% or lower; inconclusive = between -30% and -50%; inactive = -30% or higher; note: value at the top dose of about 77 µM
# Target sequence (P48426 whole entry, looked up): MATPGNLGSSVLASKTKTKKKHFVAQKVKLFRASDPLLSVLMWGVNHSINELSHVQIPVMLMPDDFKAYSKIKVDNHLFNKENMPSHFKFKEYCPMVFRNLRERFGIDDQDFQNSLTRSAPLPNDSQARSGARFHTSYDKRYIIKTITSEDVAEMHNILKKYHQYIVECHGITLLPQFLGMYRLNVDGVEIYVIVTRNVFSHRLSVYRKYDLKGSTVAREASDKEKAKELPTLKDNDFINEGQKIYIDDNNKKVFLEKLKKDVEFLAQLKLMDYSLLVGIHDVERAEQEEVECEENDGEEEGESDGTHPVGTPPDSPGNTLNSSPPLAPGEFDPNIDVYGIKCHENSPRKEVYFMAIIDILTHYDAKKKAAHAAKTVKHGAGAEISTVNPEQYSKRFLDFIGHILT
#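 Single end-point luminescence (ADP-Glo) quantified ADP from PI5P4Kalpha turnover; ATP 5 microM final, 1 h at RT, 0.1% CHAPS and 0.28 mM EGTA in HEPES pH 7.4.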
# Hits are given with their value; i = inactive; ? = inconclusive; nt = no result shown; [ ] = remark or other dose. Sampled rows, rich in hits. Any-hit rate of the full collection: about 12%. Unless noted, calls come from the whole dose curve; as a rule, active = well fitted curve in the direction sought with a large enough effect; inconclusive = small, poorly fitted or top-dose-only effect, or another doubt; inactive = no such curve, though single readings can be large; an effect the other way counts as inactive or inconclusive.
SMILES,PLK1 PBD inh,G9a block,BAZ2B inh,JMJD2A Tudor,HP1b chromo inh,PI5P4Ka inh
COc1ccc(C(=O)NCCNc2nc3ccc(C)cc3cc2C#N)cc1,i,44.7µM,i,i,i,i
COC(=O)c1scc(C)c1NS(=O)(=O)c1ccc(NC(C)=O)cc1,i,i,i,i,i,i
Cc1ccc(O)c(CNc2ccccn2)c1,i,i,i,i,i,i
COC(=O)C1=C(C)N(C2CCCCC2)C(=O)/C1=C\c1cccs1,i,3.2µM,3.2µM,?,i,i
COc1cc2c(cc1OC)C(COc1ccc3c(C)cc(=O)oc3c1)N(C(=O)c1ccccc1C)CC2 (configuration not stated),nt,i,i,i,i,nt
Cc1cc(C)c(NC(=O)C2CCN(c3nn4c(=O)cc(C)nc4s3)CC2)c(C)c1,nt,i,i,i,i,nt
O=C(O)CSCc1cn2cc(Cl)ccc2n1,i,50µM,i,?,i,i
Cc1cc([N+](=O)[O-])c2c(c1C)C1C=CCC1C(c1ccccn1)N2 (configuration not stated),nt,28.2µM,nt,nt,nt,nt
O=C1C(NS(=O)(=O)c2cccs2)=C(N2CCOCC2)C(=O)c2ccccc21,i,40µM,40µM,?,?,i
CSc1ccccc1NC(=O)C1=CC(c2ccc(C)cc2)=NS(=O)(=O)N1C,i,79µM,?,i,i,i
O=C(COc1cc(Cl)c(Cl)cc1Cl)Nc1cccc(O)c1,i,i,i,i,i,i
COc1ccccc1CN(C)C(=O)C(NC(=O)Cc1cccc2ccccc12)C(C)C (configuration not stated),27µM,7.9µM,i,i,i,i
COc1ccc(N=C2S/C(=C\c3ccc(N4CCOCC4)o3)C(=O)N2CCc2c[nH]c3ccccc23)cc1,nt,?,40µM,nt,nt,nt
Cc1c(N=NC2=C(O)CCCC2=O)c(=O)n(-c2ccccc2)n1C,i,8.91µM,22.4µM,14.1µM,?,i
COc1cccc(N2CC(NC(=O)c3cc4ccccc4o3)CC2=O)c1 (configuration not stated),nt,i,i,i,i,nt
CCCCC(=O)Nc1nnc(C2=COCCO2)o1,i,50µM,?,i,i,i
CC(C)(C)Sc1ccc2nc3c(n2c1)CCCC3,i,50.1µM,?,i,i,i
CC(C)Cc1nn2c(=O)cc(CSCC(=O)Nc3ccccc3F)nc2s1,i,i,i,i,i,i
C=CCN1/C(=C2/SC(=S)N(C)C2=O)Sc2ccccc21,nt,40µM,?,nt,nt,nt
Cc1ccc2c(c1)c1c(n2CC(O)Cn2c(C)nc3ccccc32)CCCC1 (configuration not stated),i,i,i,?,i,i
Cc1ccc(C)c(CN2C(=O)c3ccccc3S(=O)(=O)c3ccc(C(=O)N4CCN(C)CC4)cc32)c1,i,i,89.1µM,i,i,i
COc1cc(OC)c(NC(=O)C2CCCN(c3ncnc4c3nc3n4CCCCC3)C2)cc1Cl (configuration not stated),nt,i,i,i,i,nt
CN(C(=O)c1ccoc1)c1ccccc1I,nt,nt,nt,i,i,nt
COc1ccc(NC2CC(=O)N(c3cccc([N+](=O)[O-])c3)C2=O)cc1 (configuration not stated),i,?,i,i,i,i
CCCOc1ccc(C(C(=O)OCCN(CC)CC)c2ccccc2)cc1 (configuration not stated),i,8.9µM,50µM,i[11.4 µM],i,i
SMILES,PLK1 PBD inh,G9a block,BAZ2B inh,JMJD2A Tudor,HP1b chromo inh,PI5P4Ka inh
CN(Cc1ccco1)c1ncncc1-c1ccccc1C(F)(F)F,nt,i[0.501 µM],nt,nt,nt,nt
CCc1ccc(N2C(=O)N(CC(=O)C(C)(C)C)c3ccccc3S2(=O)=O)cc1,nt,i,i,i,i,nt
CC[C@@]1(c2ccccc2OC)C(=O)N(C(=O)OC)N1C(=O)OC,?,nt,i,i,i,i
Cc1nnc2sc(SCC(=O)Nc3ccc(Cl)cc3)nn2c1=O,i,i,39.8µM,?,i,i
Cc1cccn2c(=O)c(/C=C3\SC(=S)NC3=O)c(NCCCN3CCOCC3)nc12,i,13µM,i,i,i,i
Cc1ccc(/C=C/C(=O)OCC(=O)Nc2ccc3[nH]c(=O)[nH]c3c2)o1,i,39.8µM,i,i,i,i
Cc1n[nH]c(=O)c2c(NC(=O)CSc3nnc(C4CC4)n3C)oc(C)c12,i,40µM,i,i,i,i
COc1ccc(C(=O)Nc2ccc(OCc3ccccc3)cc2)cc1[N+](=O)[O-],i,i[12.7 µM],i,i,i,i
COc1ccc(-n2c(C)cc(C(=O)Cn3nc(C(=O)O)c4ccccc4c3=O)c2C)cc1,i,?,i,i,i,i
CCCCn1cnc2c(=O)[nH]c(N)nc21,nt,nt,nt,i,i,nt
COc1cc(Nc2nc3c(S(=O)(=O)c4cccc(Cl)c4)nnn3c3ccsc23)cc(OC)c1,nt,i,i,i,i,nt
COC(=O)C(NNc1ccc(F)cc1)(NC(=O)c1ccccc1)C(F)(F)F (configuration not stated),i,25µM,i,i,i,i
CC(=O)c1ccc(NC(=S)Nc2cccc(S(=O)(=O)Nc3c(C)n(C)n(-c4ccccc4)c3=O)c2)cc1,24µM,?,nt,i,i,i
O=C(CN1C2CCC1CC(NC(=O)NC1CCCCC1)C2)NC1CC1 (configuration not stated),i,71µM,i,i,i,nt
Cc1cccc(OCC(=O)Nc2nnc(-c3ccco3)s2)c1,i,50.1µM,i,i,i,i
O=C(N/N=C/C=C\c1ccccc1[N+](=O)[O-])c1ccco1,i,?,i,i,i,i
CCn1c(SCC(=O)N/N=C(\C)c2ccncc2)nnc1-c1ccc(C)cc1,i,50µM,i,i,i,i
Cc1ccc(NC(=O)CSc2nc3c(sc4ccccc43)c(=O)n2CCCC(=O)NC2CCCC2)cc1C,nt,i,i,i,i,nt
Cn1cc(S(=O)(=O)N2CCCCC2)cc1C(=O)Nc1cccc(C#N)c1,nt,i,i,i,i,nt
Cc1ccc(C(=O)NCc2n[nH]c(=S)n2-c2ccccc2)cc1[N+](=O)[O-],i,10µM,i,14µM,i,i
Cc1cc(C)c2c(n1)SCCN2C(=O)Nc1ccc(C(=O)Nc2ccc(C(C)C)cc2)cc1,nt,i,i,i,i,nt
COCCn1c(SCC(=O)c2ccccc2)nc2ccccc2c1=O,i,i,i,i,i,i
COc1ccc(C2=Nn3c(nnc3-c3ccc(OC)c(OC)c3)SC2)c(OC)c1,nt,nt,nt,i,nt,nt
CC(C)c1nc(N2CCN(C(=O)c3ccccc3)CC2)c(C#N)c2c1COC(C)(C)C2,i,?,i,i,i,i
CCc1nnc(NC(=O)CN2CCN(c3ccccc3F)CC2)s1,i,50µM,i,i,i,i
